sPLA2-III inh – Blocks human group III sPLA2 activity | Q9NZ20 | QFRET BODIPY PC-A2 liposome hydrolysis, fluorescence | inhibition, % at 12.2 µM | actives 0.56% (n = 370,000) | AID 743126;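 active = inhibition above mean plus 3 SD of compounds lying within the high and low control bounds, cut at about 19% in these data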;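 also: 0% = median of test compound wells and 100% = no enzyme DMSO wells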
ADAM17 inh – inhibitors of human ADAM17; AID 720648; inhibition, % at 6.95 µM; actives 0.83% (n = 370,000); recombinant ADAM17, EDANS/DABCYL FRET peptide cleavage; P78536;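 active = inhibition above the mean of compounds lying between control limits plus 3 SD, set per campaign, cut at about 8.5% in these data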;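 also: 0% = DMSO-only wells as the low control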
GRIN3A LBD mod – modulators (binders) of human NR3A ligand-binding domain; NR3A LBD differential scanning fluorimetry, Tm shift; 0% = protein alone, 100% = glycine-bound protein; Tm shift relative to glycine control, % at 25 µM; actives 2.5% (n = 340,000); AID 1259313;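 active = melting temperature shift of at least 10% of the positive control shift, at one fixed dose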
FAS TE block – inhibitors of human fatty acid synthase thioesterase domain. inhibition, % at 15 µM. P49327. recombinant FAS-TE, OMFH fluorogenic substrate, fluorescence endpoint. AID 602261. actives 0.67% (n = 360,000);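 active = compounds whose normalised, plate-corrected inhibition of enzyme fluorescence in the single-dose primary screen is 50% or more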;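 also: 0% = DMSO with enzyme and 100% = substrate without enzyme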
ADAM10 inh – ADAM10 inhibition, QFRET primary screen; actives 0.62% (n = 370,000); recombinant ADAM10, EDANS/DABCYL FRET peptide cleavage, 3 h; inhibition, % at 7 µM; AID 720582; O14672;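 active = inhibition above a per-campaign cutoff equal to the mean of compounds falling between control-based bounds plus 3 SD, cut at about 20% in these data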;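 also: 0% = DMSO wells while the 100% control is not disclosed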
Target sequence (O14672 214-748 limits assumed): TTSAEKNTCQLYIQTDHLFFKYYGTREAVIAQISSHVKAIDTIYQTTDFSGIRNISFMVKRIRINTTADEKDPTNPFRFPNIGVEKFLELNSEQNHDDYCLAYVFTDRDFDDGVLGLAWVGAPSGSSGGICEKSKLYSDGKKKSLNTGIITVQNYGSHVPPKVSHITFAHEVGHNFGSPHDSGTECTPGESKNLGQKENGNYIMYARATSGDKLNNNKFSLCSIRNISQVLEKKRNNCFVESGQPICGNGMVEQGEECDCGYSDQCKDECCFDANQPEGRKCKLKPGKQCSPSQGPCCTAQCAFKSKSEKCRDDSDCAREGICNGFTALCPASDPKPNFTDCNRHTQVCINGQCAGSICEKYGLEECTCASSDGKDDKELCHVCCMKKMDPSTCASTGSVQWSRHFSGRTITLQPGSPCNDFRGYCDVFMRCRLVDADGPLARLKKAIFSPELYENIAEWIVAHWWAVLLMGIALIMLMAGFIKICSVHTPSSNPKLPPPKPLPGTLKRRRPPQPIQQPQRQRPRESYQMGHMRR
ADAM10 ctr – ADAM10 inhibition, counter-screen for ADAM17 exosite hits. actives 47% (n = 2,900). inhibition, % at 6.95 µM. AID 743256. shares compounds with ADAM17 inh. recombinant ADAM10, EDANS/DABCYL FRET peptide cleavage, 3 h;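 active = mean inhibition over the triplicate runs exceeds the activity threshold set in the earlier primary screen, cut at about 20% in these data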;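 also: 0% = DMSO wells and 100% = marimastat wells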
ADAM17 confirm – human ADAM17 inhibition, confirmation; shares compounds with ADAM17 inh; inhibition, % at 6.95 µM; actives 65% (n = 2,900); recombinant ADAM17, EDANS/DABCYL QFRET peptide cleavage;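 active = mean inhibition across replicates above the hit cutoff set in the primary screen, cut at about 8.5% in these data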;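 also: 0% = DMSO wells and 100% = marimastat wells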
* marks the source's active call; other numbers are inactive results; . = no result given. Compounds with a hit are over-represented: about 4.3% of the library has one in this group of screens.

SMILES	sPLA2-III inh	ADAM17 inh	GRIN3A LBD mod	FAS TE block	ADAM10 inh	ADAM10 ctr	ADAM17 confirm
O=C(CSc1nc2ccccc2[nH]1)N1c2ccccc2Sc2ccccc21	1.2	12.2*	-2.0	12.1	9.9	23.6*	14.2*
Cc1nc(N2CCN(C(=O)COc3ccccc3C)CC2)c2c3c(sc2n1)CCCC3	5.7	-6.2	.	.	-11.0	.	.
C/C(=N\Nc1cccc(C(=O)O)c1)c1cc2ccccc2o1	-26.8	-3.6	-2.0	7.2	-6.8	.	.
Cc1ccc(SCc2nc(N)nc(Nc3ccccc3C)n2)cc1C	-17.6	9.2*	-4.6	10.1	17.1	0.7	2.1
Cc1cc(S(=O)(=O)Nc2ccc(C(=O)N3CCN(c4ccccc4O)CC3)cc2)ccc1F	-40.1	10.0*	-3.3	6.5	17.3	15.6	8.6*
CCOC(=O)C1=CCN(S(=O)(=O)c2ccc(C)cc2)C1c1ccc(C)cc1 (configuration not stated)	-7.1	4.3	.	13.4	6.0	.	.
C#CCNC(=O)C[C@H]1C[C@@]2(C(=O)OC)C(=C[C@H](C(C)C)O[C@@H]2C2CC2)N(CCc2ccc(OC)c(OC)c2)C1=O	0.3	0.4	.	.	2.7	.	.
COC(=O)[C@H](CC(C)C)NC(=O)Cn1cnc(C(=O)Nc2ccc(C)c(C)c2)n1	-2.4	-0.8	1.7	-4.3	-7.4	.	.
Cc1onc(-c2ccccc2Cl)c1C(=O)Nc1ccc2c(c1)OCO2	1.1	10.4*	-0.1	1.3	2.0	11.1	8.5
CCOC(=O)[C@H]1[C@H]2COc3cc(OC)ccc3[C@@H]2N2C(=O)CN(Cc3ccccc3)C(=O)[C@@]12C	3.6	4.7	-0.6	-1.4	-4.3	.	.
CN(C)/C=C/C(=O)c1ccc([N+](=O)[O-])c(CS(=O)(=O)c2ccccc2)c1	-9.8	9.3*	1.5	6.8	16.4	9.2	8.7*
O=S(=O)(Nc1ccc(-c2ccc3nncn3n2)cc1)c1ccccc1F	-2.3	-3.0	1.9	-2.5	-7.3	.	.
O=C(NNc1ccccc1Br)C(=O)n1ccc2ccccc21	-38.0	9.5*	-3.7	-3.0	16.8	-5.0	0.8
C=CC[C@@H](Cc1ccc(F)cc1)C(=O)OC[C@@H]1CCCN1C(=O)[C@H](CC=C)CC(=O)N(CCO)Cc1ccccc1	-20.9	10.1*	1.3	18.2	18.8	6.2	7.5
O=C(Cn1nc(-c2ccccc2)c2ccccc2c1=O)Nc1ccc(F)cc1	6.5	1.4	-4.4	-0.6	8.6	.	.
COc1ccc(S[C@]2(C(=O)N3CCN(C(C)=O)CC3)CC(=O)N(C(=O)CCc3ccccc3)[C@@H]2c2ccc(OC)cc2)cc1	-18.6	15.8*	.	.	19.0	23.9*	12.8*
Cc1ccc(S(=O)(=O)N2CC3=C(c4ccccc4)CC4(C)C(=O)C(C)(C)CC4=C3C2)cc1 (configuration not stated)	-14.2	-1.5	.	.	-5.8	.	.
O=C(Nc1ccccc1C(F)(F)F)OCCN1C(=O)CCC12CCC(c1ccccc1)CC2 (configuration not stated)	2.8	0.2	.	.	4.8	.	.
COc1ccc(N2C(=O)N3[C@H](c4cccc(C)c4)[C@@H]4C(=O)N(Cc5ccccc5)C(=O)[C@@H]4[C@]3(Cc3ccccc3)C2=O)cc1	-2.8	-0.1	4.4	.	4.8	.	.
COc1ccc(NC(=O)C2Cc3c(-c4ccccc4Oc4ccccc4)ccnc3O2)cc1 (configuration not stated)	-14.5	9.6*	.	23.8	17.8	17.9	7.2
O=C1/C(=C/c2ccc(F)cc2)Oc2cc(OC(=O)N3CCOCC3)ccc21	-1.5	0.9	0.0	-2.2	-9.4	.	.
CCOC(=O)C1=CCN(S(=O)(=O)c2ccccc2F)C1c1cccc(Br)c1 (configuration not stated)	-4.4	9.2*	.	17.6	12.5	17.3	9.5*
CC(C)C[C@@H](CN1CCC[C@@H]1CN1C(=S)NC[C@@H]1Cc1ccccc1)N1C[C@H](Cc2ccc(O)cc2)N(CC2CCCCC2)C1=S	1.3	1.9	.	-34.3	-5.9	.	.
CNC(=O)N(C1=NCC(C)(C)S1)c1ccc(F)c(Cl)c1	-3.6	9.2*	-3.7	8.6	11.1	8.5	5.8

High-throughput results: PubChem BioAssay, several laboratories
